# Data as given in the supplement of paper PMC12350171.
# Counter-ions that a name gives are not always drawn. Values without a mark were called inactive.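 How the source made its calls: active = normalised median growth AUC below 0.1 of DMSO control; inactive = AUC 0.1 or higher.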
# Test system: P. vulgatus WT
# Experiment: growth AUC normalised to DMSO control (median) (fraction of control); higher = less growth inhibition, active = hit call of the paper
# Settings: 20 µM
# Outline: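 Anaerobic growth was tracked hourly at OD578 for 24 h in 96-well plates of mGAM seeded at OD578 0.01 with each approved-drug library compound at 20 μM and 1% DMSO. Strains had first been passaged twice overnight without oxygen. Three biological replicates were run. The reported median is the area under the curve, calculated by the trapezoidal rule on curves truncated at entry into stationary phase and normalised to vehicle wells on the same plate.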
# 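Further: active when median AUC fell below 0.1.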
row,Compound,growth AUC normalised to DMSO control
1,CC(C)[C@H](N)C(=O)OCC(CO)OCn1cnc2c(=O)nc(N)[nH]c21 (stereo not given in full) [Valganciclovir hydrochloride],1.08
2,O=C1[C@H]2CCCC[C@H]2C(=O)N1CCCCN1CCN(c2nsc3ccccc23)CC1 [Perospirone hydrochloride],0.986
3,O=[N+]([O-])c1ccc(O)c2ncccc12 [Nitroxoline],0.0282 (active)
4,CCCCCCCCCCCCCCCCCCCCCC(=O)Nc1ccn([C@@H]2O[C@H](CO)[C@@H](O)[C@@H]2O)c(=O)n1 [Enocitabine],1.04
5,CN(C)CCc1c[nH]c2ccc(Cn3cncn3)cc12 [Rizatriptan benzoate],1.03
6,Cn1cc(C(=O)[C@@H]2CCc3[nH]cnc3C2)c2ccccc21 [Ramosetron hydrochloride],0.997
7,CC(=O)OCC(=O)[C@@]1(O)CC[C@H]2[C@@H]3CCC4=CC(=O)C=C[C@]4(C)[C@@]3(F)[C@@H](O)C[C@@]21C [Isoflupredone acetate],0.986
8,O=C(Cn1c(=O)sc2ccc(Cl)cc21)N1CCN(CCO)CC1 [Tiaramide Hydrochloride],1.04
9,C/C(O)=C(\C#N)C(=O)Nc1ccc(C(F)(F)F)cc1 [Teriflunomide],0.982
10,O=C(O)C1CSCN1 (stereo not given) [Timonacic],0.999
11,CC[N+]1(CC)CCC(=C(c2ccccc2)c2ccccc2)C1C (stereo not given) [Prifinium Bromide],0.989
12,CCCCC(=O)N(Cc1ccc(-c2ccccc2-c2nnn[nH]2)cc1)[C@H](C(=O)O)C(C)C [Valsartan],1.02
13,NS(=O)(=O)c1cc(C(=O)NN2C[C@@H]3[C@H]4CC[C@H](C4)[C@@H]3C2)ccc1Cl [Tripamide],1.07
14,CC(=O)Nc1ccc(OC(=O)c2ccccc2O)cc1 [Acetaminosalol],0.964
15,Cc1nc(=O)c2cc(CN(C)c3ccc(C(=O)N[C@@H](CCC(=O)O)C(=O)O)s3)ccc2[nH]1 [Raltitrexed],0.997
16,Oc1cc(O)c2c(c1)O[C@H](c1ccc(O)c(O)c1)[C@@H](O)C2 [Cianidanol],1.01
17,C[C@@H](CN1CC(=O)NC(=O)C1)N1CC(=O)NC(=O)C1 [Dexrazoxane hydrochloride],0.988
18,CN1CCC[C@@H]1Cc1c[nH]c2ccc(CCS(=O)(=O)c3ccccc3)cc12 [Eletriptan],1.05
19,CC(C)COC(=O)OCN1C(=O)CN(CCN2CC(=O)N(COC(=O)OCC(C)C)C(=O)C2)CC1=O [Sobuzoxane],1.08
20,OCCN1CCN(CC/C=C2/c3ccccc3Sc3ccc(C(F)(F)F)cc32)CC1 [Flupentixol dihydrochloride cis-(Z)],0.997

row,Compound,growth AUC normalised to DMSO control
1,CC(C)OC(=O)C(C(=O)OC(C)C)=C1SC=CS1 [Malotilate],0.977
2,CC(/C=C1\SC(=S)N(CC(=O)O)C1=O)=C\c1ccccc1 [Epalrestat],1.05
3,O=C(NC1CCN(CCCCC2(C(=O)NCC(F)(F)F)c3ccccc3-c3ccccc32)CC1)c1ccccc1-c1ccc(C(F)(F)F)cc1 [Lomitapide],1.05
4,CCCSc1nc(N[C@@H]2C[C@H]2c2ccc(F)c(F)c2)c2nnn([C@@H]3C[C@H](OCCO)[C@@H](O)[C@H]3O)c2n1 [Ticagrelor],0.544
5,O=C1c2c(O)ccc(O)c2C(=O)c2c(NCCNCCO)ccc(NCCNCCO)c21 [Mitoxantrone dihydrochloride],1.04
6,CCOCC(O)COc1ccc(NC(=O)CC[S+](C)C)cc1 (stereo not given) [Suplatast Tosylate],1.01
7,CN(C)CCCN1c2ccccc2[S+]([O-])c2ccc(Cl)cc21 (stereo not given) [Chlorpromazine Sulfoxide],1.03
8,NC(=O)Cc1cccc(C(=O)c2ccccc2)c1N [Nepafenac],1.01
9,CC(C)(CO)[C@@H](O)C(=O)NCCC(=O)NCCSSCCNC(=O)CCNC(=O)[C@H](O)C(C)(C)CO [D-Pantethine],1.01
10,CC(C)OC(=O)CCC/C=C\C[C@@H]1[C@@H](CC[C@@H](O)CCc2ccccc2)[C@H](O)C[C@@H]1O [Latanoprost],0.966
11,CC(C)Cc1ccc(CC(=O)O)cc1 [Ibufenac],1.06
12,C[C@H]1[C@@H](O)O[C@@H]2O[C@@]3(C)CC[C@H]4[C@H](C)CC[C@@H]1[C@@]24OO3 [Artenimol],1.04
13,Cc1cc(C#N)cc(C)c1Oc1nc(Nc2ccc(C#N)cc2)nc(N)c1Br [Etravirine],1.02
14,CC(C)[C@H]1CC[C@H](C(=O)N[C@H](Cc2ccccc2)C(=O)O)CC1 [Nateglinide],0.999
15,CCC(=O)c1c(O)cc(O)cc1O [Flopropione],0.986
16,C[C@H](O)[C@H](O)[C@H]1CNc2[nH]c(N)nc(=O)c2N1 [Sapropterin dihydrochloride],1.05
17,CC(=O)Nc1ccc(C(=O)O)cc1 [Acedoben],1.01
18,CN1c2cc(O)c(N=NC(N)=O)cc2CC1S(=O)(=O)O (stereo not given) [Carbazochrome sodium sulfonate],1
19,O=C(O)c1cc(=O)c2ccccc2o1 [Chromocarb],1
20,CCN1CCN(c2cc3c(cc2F)c(=O)c(C(=O)O)cn3C2CC2)CC1 [Enrofloxacin],0.0049 (active)
